HT1080 IDH1KD tx: qHTS for induction of synthetic lethality in tumor cells producing 2HG: qHTS for the HT-1080-IDH1KD cell line | HT-1080 IDH1 knockdown viability, ATP luminescence, 48 h | Potency, µM (doses to about 46.1 µM), inactives show top-dose activity, negative = toxicity, usual class: cytotoxic | 2% of 360,000 active;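 further: potency means the concentration at half of the fitted maximal effect; 0% = DMSO wells and -100% = cell-free medium wells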
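Using the IDH1-knockdown HT-1080 line run in the same batch and compound series as the NT line, viability after 48 h at 37 °C was determined by CellTiter-Glo luminescence and expressed as % activity.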
HT1080-NT tox: qHTS for induction of synthetic lethality in tumor cells producing 2HG: qHTS for the HT-1080-NT fibrosarcoma cell line; HT-1080-NT fibrosarcoma viability, CellTiter-Glo ATP luminescence, 48 h; Potency, µM (top dose mostly 46.1 µM), without a hit: at the highest dose activity, negative = less viability, actives largely listed as cytotoxic; 1.6% of 360,000 active;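 further: NT is the 2HG producing partner of a matched IDH1 knockdown line; potency means the concentration at half of the fitted maximal effect; 0% = DMSO-treated cells and -100% = media-only wells without cells; nearly all actives have a fitted effect of over 55% in size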
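Viability of the 2HG-overproducing fibrosarcoma line after 48 hours of compound exposure at 37 degrees C was determined by luminescence with CellTiter-Glo, and concentration-effect curves were then fitted and categorized.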
DT40 TDP1 CPT: qHTS for Inhibitors of human tyrosyl-DNA phosphodiesterase 1 (TDP1): qHTS in cells in presence of CPT. Potency, µM (series often up to 46.2 µM), without a hit: at the top dose activity change, negative = growth inhibition, actives largely listed as inhibitors. chicken DT40 Tdp1-/-;hTDP1 cells + 20 nM CPT, ATP luminescence, 48 h. 12% of 420,000 active; further: potency means the concentration at half of the fitted maximal effect; nearly all actives have a fitted effect of over 55% in size
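Chicken DT40 Tdp1-/- cells complemented with human TDP1, 400 cells/well, exposed to compounds plus 20 nM camptothecin for at least 48 h at 37 C; viability read as ATP content by CellTiter-Glo luminescence.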
TDP1 cell noCPT: qHTS for Inhibitors of human tyrosyl-DNA phosphodiesterase 1 (TDP1): qHTS in cells in absence of CPT. Potency, µM (top dose mostly 46.2 µM), for inactives: at the top dose activity change, negative = growth inhibition, actives largely listed as inhibitors. AID 686978, 2013. DT40 Tdp1-/- hTDP1 cells, no CPT, ATP luminescence, 48 h. 15% of 420,000 active; further: potency means the concentration at half of the fitted maximal effect; nearly all actives have a fitted effect of over 55% in size
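Chicken DT40 Tdp1-/- cells complemented with human TDP1, screened without camptothecin (DMSO vehicle only), 400 cells/well. Compounds pin-transferred, cells incubated at 37 °C for at least 48 hr. Growth read as ATP-dependent luminescence (CellTiter-Glo, 30 min at RT).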
IL-1B inflam inh: qHTS for Inhibitors of Inflammasome Signaling: IL-1-beta AlphaLISA Primary Screen; THP-1 LPS/ATP IL-1B secretion, AlphaLISA, 16 h; hits give low values; activity change, % at 57.5 µM; 4.7% of 360,000 active; AID 743279, 2014; in the data active means activity change below about -50%; inconclusive means mostly about -30% to -49%
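Secreted IL-1B measured by AlphaLISA bead assay after 16 h compound exposure of THP-1 cells; compounds (final up to 57.5 uM) added 1 h before LPS (250 ng/mL) and ATP (1.25 mM) stimulation; lower signal means less secretion.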
An asterisk follows results filed as active; ? = inconclusive; · = no result given; [ ] = dose if it differs, or a comment. Shown are actives, neighbours in structure and some others; about 19% of the full set was active somewhere. Unless noted, the call rests on the fitted dose curve; in most records, active means well fitted curve in the direction sought with a large enough effect; inconclusive means small, poorly fitted or top-dose-only effect, or another doubt; inactive means no such curve, though single readings can be large; an effect the other way counts as inactive or inconclusive. Unless noted, on the % scale 0 is the no-effect control and ±100 the full control effect.

SMILES	HT1080 IDH1KD tx	HT1080-NT tox	DT40 TDP1 CPT	TDP1 cell noCPT	IL-1B inflam inh
O=C(/C=C/c1ccc(S(=O)(=O)N2CCOCC2)cc1)N1CCN(c2ccccc2)CC1	-3%	-7%	12µM*	1µM*	-25
O=C(Cn1cnc2ccccc2c1=O)NC1CCS(=O)(=O)C1 (stereo unspecified)	2%	3%	20%	4%	4
CC(C)Oc1ccc(CCc2nnc(SC(C)C(=O)O)n2-c2ccccc2)cc1 (stereo unspecified)	0%	11%	3%	-5%	15
O=C(C1=C[C@H](c2csc3ccccc23)C[C@H](OCc2ccc(CO)cc2)O1)N1CCCCCCC1	-22%	-22%	?	21µM*	-20
CC1CCCN(C2=NC(=O)/C(=C/c3cn(-c4ccccc4)nc3-c3cccc(S(=O)(=O)N(C)C)c3)S2)C1 (stereo unspecified)	8%	-2%	16µM*	12µM*	-17
CCC/C(=C1/c2ccccc2C(=O)N1c1ccccc1)c1cnc(OC)nc1	6%	-3%	?	-84%	-4
Cc1nc2ccccc2n1CC(O)COC1CCCCC1 (stereo unspecified)	-1%	-6%	18µM*	21µM*	11
C/C(=N/Nc1ccc([N+](=O)[O-])cc1)c1ccc(C)cc1C	-13%	-1%	-102%	-102%	-81*
C=CCC[C@H](Cc1ccc(F)cc1)C(=O)OC[C@@H](C)NC(=O)[C@@H](CC=C)CC(=O)N[C@H](CO)Cc1ccccc1	-17%	-7%	?	?	-3
CCOc1ccc(CNC(=O)Cn2c(=O)c3cccn3c3ccc(F)cc32)cc1	·	·	-3%	-12%	·
CC(Oc1ccccc1)C(=O)N[C@@H]1C(=O)N2C(C(=O)OCC3CCCCC3)C(C)(C)S[C@H]12 (stereo partly specified)	·	·	-7%	-11%	·
COc1cccc(CNCCO)c1OCc1ccc(Cl)cc1	-9%	-1%	?	-30%	-4
OC[C@@H]1CN(Cc2cccnc2)C[C@H](n2cnc3c(N4CCCC4)ncnc32)O1	6%	6%	2%	3%	32
CC(C)N(C(=O)[C@H]1CC(CC(=O)NC(C)(C)C)C(=O)N2CCc3c([nH]c4ccccc34)[C@]12C)C(C)C (stereo partly specified)	-2%	-1%	?	?	-16
CC(=O)N1CCCc2cc(S(=O)(=O)N3CCC(C(=O)NCc4ccccc4Cl)CC3)ccc21	·	·	?	23µM*	·
O=C(C1CCCCN1S(=O)(=O)c1ccccc1)N1CCN(C(c2ccccc2)c2ccccc2)CC1 (stereo unspecified)	-20%	-1%[9.24 µM]	23µM*	21µM*	12
Cc1ccc2nc(-c3ccc(O)c(O)c3)cn2c1	?	-4%	?	21µM*	-7
O=C(Nc1c(C(=O)N2CCN(c3ccccc3F)CC2)oc2ccccc12)c1ccccc1F	·	·	13µM*	15µM*	·
C[C@H](O)CNC(=O)c1[nH]cnc1C(=O)Nc1cccc(Cl)c1	8%	16%	-13%	-26%	-14
CC[C@@H](C)[C@@H]1CN([C@@H](C)CN2CCC[C@H]2CN2C(N)=NC[C@H]2CC(C)C)C(=N)N1CCc1ccc(Cl)c(Cl)c1	-3%	1%	?	?	?
CCCN(CCC)C(=O)Cn1c(=O)n(-c2ccc(CC)cc2)c(=O)c2ccc(C(=O)NCCc3ccccc3)cc21	·	·	12µM*	7.3µM*	·
CN1CCN(CC(=O)c2ccccc2F)CC1	?	29%	-4%	-8%	1
Cc1nc(N2CCN(c3ccccn3)CC2)c2c(C)c(C(=O)Nc3ccc(Br)cc3C)sc2n1	3%	9%	16µM*	?	-24
COc1ccc(NS(=O)(=O)c2ccc3oc(SC(C)C(N)=O)nc3c2)cc1 (stereo unspecified)	-23%	?	16µM*	12µM*	-12
CCOc1ccc(C(=O)CC(Sc2ccc(C)cc2)C(=O)O)cc1 (stereo unspecified)	?	-20%	?	?	?
SMILES	HT1080 IDH1KD tx	HT1080-NT tox	DT40 TDP1 CPT	TDP1 cell noCPT	IL-1B inflam inh
CS(=O)(=O)c1ccc(C(=O)NCC2(N3CCCCC3)CCCCC2)cc1	16%	20%	-5%	-9%	6
Cc1ccc(-c2cn3nc(N4CCCC(C(=O)Nc5ccc(F)cc5)C4)sc3n2)cc1 (stereo unspecified)	·	·	16µM*	18µM*	·
Cc1ccc(C(NC(=O)N2CCOCC2)C(Cl)Cl)cc1F (stereo unspecified)	4%	7%	?	6%	20
Cc1ccc(S(=O)(=O)N2CCCCC2)cc1NC(=O)C1CCN(C(=O)OC(C)(C)C)CC1	-13%	-11%	?	16µM*	22
CCCCc1ccc(NC(=O)CSC2=C(C#N)C(c3ccco3)C3=C(CCCC3=O)N2)cc1 (stereo unspecified)	?	?	?	?	-86*
Cc1ccc2nc(N(CCCN(C)C)C(=O)CCc3ccccc3)sc2c1	16µM*	15µM*	?	?	·
CC(/C=N/NC(=O)c1ccc(Cn2cc([N+](=O)[O-])cn2)o1)=C\c1ccccc1	-14%	-16%	-17%	-10%	-52*
CCCCCCSc1ccc(-c2nc3ccc(C)cn3c2NCCCC)cc1OC	?	21µM*	12µM*	9.2µM*	-24
COc1ccc(CN2CCc3ccccc3C2)cc1Br	-1%	5%	-3%	?	3
Nc1cc(-c2ccc(Br)cc2)nn1Cc1ccccc1	?	-28%	?	-18%	-69*
Cc1cc(C(=O)Nn2c(C3CCCCC3)nc3ccccc3c2=O)ccc1[N+](=O)[O-]	-2%	-4%	?	?	51
Cc1cccc(C)c1OCCn1c(C2CC(=O)N(Cc3ccc(F)cc3)C2)nc2ccccc21 (stereo unspecified)	·	·	?	18µM*	·
CCOC(=O)c1ccc(NC(=O)COc2cc(=O)n(CC)c3ccccc23)cc1	1%	19%	8%	10%	-4
O=C(COC(=O)/C=C/c1cccc(F)c1)NC1CCCCC1	15%	-3%	6%	-1%	0
COc1ccccc1/C=C/C(=O)Nc1nc(N)n(-c2ccccc2)n1	6%	0%	-9%	-11%	0
Cc1cc2nc(-c3ccccc3)c(Cc3ccsc3)n2c(C)c1Br	?	-26%	15µM*	15µM*	17
Cc1cc(Cl)ccc1-c1cc2nc(NCCCN(C)C)n(C)c(=O)c2s1	18µM*	18µM*	23µM*	13µM*	-11
CCCCCCCCCCCC(=O)[O][Sn]([CH2]CCC)([CH2]CCC)[O]C(=O)CCCCCCCCCCC	·	·	-11%	0%	·
O=C(Nc1cccnc1Cl)C1CCCN(c2ncnc3c2nc2n3CCCCC2)C1 (stereo unspecified)	12%	0%	?	?	0

Screening results (PubChem)
